Source: PubChem BioAssay (National Center for Advancing Translational Sciences (NCATS))
This is a sample that favours compounds with a hit; in the whole collection about 9% have one here.
KinaseGlo FLuc – Counterscreen for Luciferase (Kinase-Glo TM) Inhibition; Luciferin 4-monooxygenase (Photuris pensylvanica), Q27757; Kinase-Glo luciferase, ATP luminescence, 8 min; Potency, µM (highest dose often 38.3 µM), usual class: inhibitors; 0.28% of 200,000 active; AID 1379, 2008; note: nearly all actives have a fitted effect of over 60% in size
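Recombinant Kinase-Glo luciferase, 10 uM ATP (linear range), luciferin; imidazole pH 7.2 / KCl / MgCl2 / Tween / BSA buffer; 8 min RT; luminescence.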
Lamin A splicing – qHTS Assay for Modulators of Lamin A Splicing. AID 1487, 2009. 0.01% of 200,000 active. HeLa LMNA splicing GFP/RFP minigene ratio, 48 h. Potency, µM (titrated, usually from 46.1 µM), hits mostly inhibitors; active = well fitted inhibition curve with a large enough effect in the signal ratio, with a control signal flat, not every such curve was filed as active; inconclusive = small, poorly fitted or top-dose-only effect, or effect the other way, or a change in a side signal; the % refers to the signal ratio
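S3 HeLa cells stably expressing lamin A-EGFP splicing minigene plus DsRed2, 600 cells/well, 48 h compound exposure at 37C. Laser-scanning cytometry; analysed as GFP (500-530 nm)/RFP (575-640 nm) total intensity ratio; 0.5% DMSO vehicle.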
HttQ103 aggreg – qHTS Multiplex Assay to Identify Dual Action Probes in a Cell Model of Huntington: Aggregate Formation (GFP) | 1.1% of 220,000 active | Potency, µM (series often up to 46.1 µM), actives largely listed as inhibitors | PC12 HttQ103-GFP aggregates, Acumen cytometry, 40 h | AID 1688, 2009; note: nearly all actives have a fitted effect of over 60% in size
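Compounds (qHTS titration) were added to PC12 cells expressing an ecdysone-driven HTT exon 1 Q103–GFP fusion after induction with 100 nM tebufenozide. Aggregate formation was measured as GFP objects in cell lysates.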
HPGD inh – qHTS Assay for Inhibitors of HPGD (15-Hydroxyprostaglandin Dehydrogenase) | 4.3% of 150,000 active | 15-hydroxyprostaglandin dehydrogenase [NAD(+)] (Homo sapiens), P15428 | purified HPGD, NADH fluorescence kinetic, PGE2 substrate | Potency, µM, usual class: inhibitors | AID 894, 2007; active = well fitted inhibition curve with a large enough effect, not every such curve was filed as active; inconclusive = small, poorly fitted or top-dose-only effect, or another doubt; inactive = no such curve, though single readings can be large or run the other way
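NADH formation kinetics: reaction with 30 uM PGE2 and 1 mM NAD+ (final), 20 nM enzyme, Tris-HCl pH 8 with Tween 20, after 15 min compound preincubation at room temperature. Fluorescence change, last versus first of five reads.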
HTT ATP protect – qHTS Multiplex Assay to Identify Dual Action Probes in a Cell Model of Huntington: Cytoprotection (ATP). PC12 HTT-Q103 induced, cytoprotection, ATP luminescence, 40 h. Potency, µM (top dose mostly 56.4 µM), actives largely listed as activators. 0.14% of 230,000 active; note: nearly all actives have a fitted effect of over 45% in size
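ATP quantification (ATPlite) reports survival of PC12 cells in which tebufenozide, 100 nM final, switches on Htt exon 1 with 103 glutamines linked to GFP; compounds are titrated.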
ALDH1A1 block – qHTS Assay for Inhibitors of Aldehyde Dehydrogenase 1 (ALDH1A1); Aldehyde dehydrogenase 1A1 (Homo sapiens), P00352; Purified ALDH1A1, NADH fluorescence, propionaldehyde substrate; 7.3% of 220,000 active; Potency, µM (series often up to 75.3 µM), most hits filed as inhibitors; AID 1030, 2008; active = well fitted inhibition curve with a large enough effect, not every such curve was filed as active; inconclusive = small, poorly fitted or top-dose-only effect, or another doubt; inactive = no such curve, though single readings can be large or run the other way
Target sequence (P00352 whole entry, looked up): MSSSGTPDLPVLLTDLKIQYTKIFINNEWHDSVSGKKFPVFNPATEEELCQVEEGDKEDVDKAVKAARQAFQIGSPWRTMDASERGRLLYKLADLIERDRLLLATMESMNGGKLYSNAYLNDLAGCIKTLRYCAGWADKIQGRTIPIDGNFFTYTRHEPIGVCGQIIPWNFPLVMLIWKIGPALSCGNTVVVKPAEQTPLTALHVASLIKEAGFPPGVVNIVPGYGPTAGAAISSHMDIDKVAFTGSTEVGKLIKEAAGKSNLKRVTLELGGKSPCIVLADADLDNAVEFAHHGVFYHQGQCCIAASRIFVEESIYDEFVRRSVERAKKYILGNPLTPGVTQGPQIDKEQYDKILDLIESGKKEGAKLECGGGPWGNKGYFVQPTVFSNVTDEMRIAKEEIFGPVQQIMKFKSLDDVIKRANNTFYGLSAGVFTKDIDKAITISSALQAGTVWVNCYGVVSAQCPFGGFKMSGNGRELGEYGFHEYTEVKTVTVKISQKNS
A number is an active result; – = inactive; ? = inconclusive; · = no result given; [ ] = dose if it differs, or a comment. Unless noted, calls come from the whole dose curve; as a rule, active = well fitted curve in the direction sought with a large enough effect; inconclusive = small, poorly fitted or top-dose-only effect, or another doubt; inactive = no such curve, though single readings can be large; an effect the other way counts as inactive or inconclusive.

SMILES | KinaseGlo FLuc | Lamin A splicing | HttQ103 aggreg | HPGD inh | HTT ATP protect | ALDH1A1 block
C=CCn1c(SCC#N)nc2ccccc2c1=O | – | – | – | – | –[10 µM] | ?
O=C(Cn1nnc(-c2ccc(S(=O)(=O)N3CCCC3)cc2)n1)Nc1ccccc1-n1cccc1 | – | – | – | – | –[10 µM] | ?
Cc1csc(SCC(=O)Nc2cc(S(=O)(=O)N3CCCC3)ccc2Cl)n1 | – | – | – | – | – | 1.26µM
O=C(c1ccccc1)c1cc([N+](=O)[O-])ccc1N1CCOCC1 | – | ? | – | – | –[10 µM] | ?
Cc1ccc(C2=NN3C(C2)c2ccccc2OC32C(=O)Nc3ccccc32)cc1 (configuration not stated) | – | ? | – | – | – | ?
CCOC(=O)N1CCC(N(CCN(C)C)C(=S)Nc2cccc(OC)c2)CC1 | – | · | – | · | – | –
NNC(=O)c1cncc(Br)c1 | · | · | –[9.22 µM] | · | –[10 µM] | ·
O=C(NCc1ccco1)C1CCC(CNS(=O)(=O)c2cccc3cccnc23)CC1 (configuration not stated) | – | – | – | 20µM | – | 12.6µM
COCc1nnc(NC(=O)CSCc2ccccc2)s1 | – | – | – | ? | – | 18µM
O=C(CSc1n[nH]c(-c2ccccc2)n1)Nc1ccc(Br)cn1 | – | – | ? | 13µM | –[10 µM] | –
CCn1c(-c2cc(Cl)ccc2OC)n[nH]c1=S | – | – | –[1.84 µM] | – | – | –
Cc1ccc(NC(=O)CCS(=O)(=O)c2cccc3nonc23)c(C)c1 | · | – | · | · | · | ·
NC(=O)c1ccc2c(c1)S(=O)(=O)c1ccccc1C2=O | · | · | –[9.22 µM] | · | –[10 µM] | ·
O=C(c1ccc(Cl)cc1)N1CCCCC(Sc2nnc(-c3ccc4c(c3)OCO4)o2)C1=O (configuration not stated) | – | – | – | – | –[10 µM] | ?
C/C(CC(=O)Nc1ccc(Cl)c(C(F)(F)F)c1)=N\NC(=O)c1cccc(O)c1 | – | ? | – | – | –[10 µM] | –
Cc1cc(C(=O)OCC(=O)N2CCN(c3ccccc3)CC2)c2ccccc2n1 | – | – | – | – | – | 22.4µM
Cc1c(NC(=O)c2ccco2)cccc1-c1nc2cccnc2s1 | – | – | 10µM | – | –[10 µM] | ?
CC(C)[C@H](NS(=O)(=O)c1ccccc1)C(=O)OCC(=O)NC(=O)c1cccn1C | ? | – | – | – | – | 13µM
ClCC1CSC(=NC23CC4CC(CC(C4)C2)C3)O1 (configuration not stated) | – | · | –[9.22 µM] | · | –[10 µM] | ?
O=C(Nc1nccs1)C(c1ccccc1)N1CCCC1 (configuration not stated) | – | · | – | · | 1.41µM | –
Cc1nc2sc(C(N)=O)c(N)c2c2c1CCCC2 | · | · | 1.78µM | · | –[10 µM] | ·
CCN(CC)C(=O)c1cccc(-c2ccc(OC)cc2)c1 | – | ? | – | 14µM | –[0.074 µM] | –
CC(C)NC(=O)N1CCC2(CC1)CCN(S(C)(=O)=O)CC2 | – | · | · | – | – | –
CCOCC(=O)Nc1nnc(COC)s1 | – | – | – | – | –[10 µM] | –
CCCN1C(=O)SC(CC(=O)Nc2ccc(C)cc2)C1=O (configuration not stated) | – | – | – | – | –[10 µM] | 22µM
SMILES | KinaseGlo FLuc | Lamin A splicing | HttQ103 aggreg | HPGD inh | HTT ATP protect | ALDH1A1 block
CN(C)CCCNS(=O)(=O)c1ccc(Oc2ncc(C(F)(F)F)cc2Cl)cc1 | – | – | 22.4µM | – | –[10 µM] | –
CCOC(=O)N1CCN(C(=O)CCC(=O)N2CCOc3ccc(C)cc32)CC1 | · | – | ? | · | – | 25.1µM
Cc1ccc(N/C=C/C(=O)c2ccco2)c(O)c1 | · | · | –[9.22 µM] | · | –[10 µM] | ·
CCn1cc(C(=O)NCC2CCCO2)c(=O)c2cc(S(=O)(=O)N3CCC(C)CC3)ccc21 (configuration not stated) | – | – | – | – | – | –
Cc1ccc(C(=O)Nc2sc(C)c(-c3ccccc3)c2C(N)=O)cc1[N+](=O)[O-] | – | – | – | 25µM | – | 10µM
O=C(Nc1ccccc1)Nc1cccc(C(F)(F)F)c1 | – | · | 22µM | · | – | –
COc1ccc(C(=O)CN2CCN(c3ccc(F)cc3)CC2)cc1OC | – | – | – | – | – | 13µM
O=C(CC(=O)c1cccc([N+](=O)[O-])c1)Nc1ccccc1Cl | – | · | – | · | – | 3.5µM
COc1cc(OC)cc(C(=O)N[C@H](C(=O)OCC(=O)Nc2sccc2C#N)C(C)C)c1 | – | – | – | · | –[10 µM] | 28µM
CCOC(=O)c1cc(-c2ccc3c(c2)OCCO3)nc2c1c(C)nn2CCC#N | – | – | – | ? | –[10 µM] | ?
Cc1ccc(C)c(NC(=S)NNC(=O)c2cc3c(s2)CCC(C)C3)c1 (configuration not stated) | · | – | – | · | –[10 µM] | 22µM
CC(=O)N1CCC(N(CCN2CCOCC2)C(=S)Nc2cc(C)ccc2C)CC1 | – | – | – | – | –[10 µM] | –
Cn1c(=O)c2cc(NCc3ccccc3)nnc2n(C)c1=O | – | – | – | ? | – | ?
COc1cccc(C2=NOC(C(=O)Nc3cccc(C(C)=O)c3)C2)c1 (configuration not stated) | – | – | – | – | – | 4µM
CCOc1ccc(Nc2ncnc3c2cnn3Cc2ccccc2)cc1 | – | – | – | ? | – | 11µM
Cc1cc(S(=O)(=O)N2CCCC2C(=O)N2CCOCC2)c(C)cc1Cl (configuration not stated) | – | – | – | – | –[10 µM] | –
CCOC(=O)c1sc2nc3c(cc2c1N)COC(C)(CC)C3 (configuration not stated) | – | – | – | ? | ? | ?
Fc1ccc(Nc2ccnc(-c3ccoc3)n2)cc1 | · | ? | · | · | – | 31.6µM
O=C(CSc1nnc(-c2cccnc2)n1C1CCCCC1)NC1CCCC1 | – | – | – | 22µM | –[10 µM] | –
CCN(CC)S(=O)(=O)c1ccc(NC(=O)c2ccccc2N(C)S(C)(=O)=O)cc1 | – | – | – | – | – | –
